Assay results taken from PubChem BioAssay (NCATS).
Records with an inconclusive call do not appear. Calls of active or inactive are those of the source. The call rests on the fitted dose curve; in most records, active means well fitted inhibition curve with a large enough effect; inconclusive means small, poorly fitted or top-dose-only effect; inactive means flat fitted curve, though single readings scatter.

Key:
Experiment in all cases: qHTS profiling for inhibitors of Plasmodium falciparum proliferation (AID 504749); further: nearly all actives have a fitted effect of over 60% in size
Settings in all cases: P. falciparum in erythrocytes, SYBR Green DNA, 72 h; series mostly up to 28.7 µM
[1] = tested on: CP250
Procedure, shortened: (§1)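 Readout was DNA-dye fluorescence from lysed cultures, ex 485/em 535 nm. Parasitized red cells had grown 72 h with compound; data scaled between 0.29 uM artemisinin and DMSO wells and corrected using vehicle-only plates.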

[2] = tested on: CP252
Procedure, shortened: as §1

[3] = tested on: CP256
Procedure, shortened: as §1

[4] = tested on: CP260
Procedure, shortened: as §1

[5] = tested on: CP262
Procedure, shortened: as §1

[6] = tested on: CP265
Procedure, shortened: as §1

[7] = tested on: CP266
Procedure, shortened: as §1

[8] = tested on: CP268
Procedure, shortened: as §1

[9] = tested on: CP269
Procedure, shortened: as §1

[10] = tested on: CP286
Procedure, shortened: as §1

[11] = tested on: CP291
Procedure, shortened: as §1

[12] = tested on: CP297
Procedure, shortened: as §1

[13] = tested on: CP305
Procedure, shortened: as §1

[14] = tested on: CP315
Procedure, shortened: as §1

[15] = tested on: CP325
Procedure, shortened: as §1

[16] = tested on: CP329
Procedure, shortened: as §1

[17] = tested on: CP335
Procedure, shortened: as §1

[18] = tested on: DFO2036
Procedure, shortened: as §1

[19] = tested on: DIV14
Procedure, shortened: as §1

[20] = tested on: DIV17
Procedure, shortened: as §1

Measured: Potency

CCCC(C)C1(CC)C(=O)NC(=O)NC1=O (stereo not drawn)
inactive: all assays above

N#CN
inactive: all assays above

C[N+]1(C)C2CCC1CC(OC(=O)c1c[nH]c3ccccc13)C2 (stereo not drawn)
inactive: all assays above

CC(C)CCON=O
inactive: all assays above

O=CC=O
inactive: all assays above

CC(=O)O[C@H]1CC[C@H]2[C@@H]3CCC4=CC(=O)CCC4=C3C=C[C@]12C
inactive: all assays above

O=C1C2CC=CCC2C(=O)N1SC(Cl)(Cl)Cl (stereo not drawn)
inactive: all assays above

CCCC(C)(COC(N)=O)COC(=O)NC1CC1 (stereo not drawn)
inactive: all assays above

CCC1(c2ccccc2)C(=O)NC(=O)N(C(=O)c2ccccc2)C1=O (stereo not drawn)
not listed: [20]
inactive: all other assays above

O=[N+]([O-])C(Br)(CO)CO
inactive: all assays above

O=C(NC(=O)c1c(F)cccc1F)Nc1ccc(Cl)c(Oc2ncc(C(F)(F)F)cc2Cl)c1
inactive: all assays above

CCC1(c2ccccc2)C(=O)NC(=O)NC1=O
inactive: all assays above

ClC1C(Cl)C(Cl)C(Cl)C(Cl)C1Cl (stereo not drawn)
not listed: [19]
inactive: all other assays above
